Compound activity from PubChem.
Sampled rows, rich in hits. Any-hit rate of the full collection: about 31%.
PLAP activator – PLAP enzyme activators, biochemical, luminescence, HTS. Alkaline phosphatase, placental type (Homo sapiens), P05187. 96,000 compounds, 1.2% hits. AID 696, 2007. purified PLAP enzyme, luminescent substrate read-out; hits give high values. activation fold at 20 µM; in the data active = activation fold above about 2
CYP2C9 act – human CYP2C9 activators, primary screen, biochemical, luminescence; Cytochrome P450 2C9 (Homo sapiens), P11712; recombinant CYP2C9, luciferin-H conversion; hits give high values; factor 1 = untreated enzyme, 0 = blocked; activation factor at 5 µM; 96,000 compounds, 1.4% hits; AID 1024, 2008;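 active = activation factor of 2 or more for CYP2C9 at a 5 µM dose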;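 note: 0 = sulfaphenazole-blocked wells and 1 = vehicle-only wells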
Target sequence (P11712 whole entry, looked up): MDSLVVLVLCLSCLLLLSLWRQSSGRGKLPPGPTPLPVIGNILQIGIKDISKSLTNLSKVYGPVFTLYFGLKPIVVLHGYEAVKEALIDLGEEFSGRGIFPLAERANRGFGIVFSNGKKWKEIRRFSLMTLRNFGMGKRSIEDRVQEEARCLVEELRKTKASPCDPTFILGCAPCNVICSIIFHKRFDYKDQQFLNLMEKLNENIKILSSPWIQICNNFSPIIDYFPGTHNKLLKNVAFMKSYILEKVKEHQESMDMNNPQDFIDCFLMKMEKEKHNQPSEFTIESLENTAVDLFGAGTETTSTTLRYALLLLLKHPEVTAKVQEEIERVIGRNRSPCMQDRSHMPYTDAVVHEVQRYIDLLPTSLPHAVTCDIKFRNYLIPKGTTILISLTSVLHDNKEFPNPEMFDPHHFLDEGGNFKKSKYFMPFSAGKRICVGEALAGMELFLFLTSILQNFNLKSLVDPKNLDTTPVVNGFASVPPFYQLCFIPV
CYP2C9 inhib – blockers of cytochrome P450 2C9 activity – biochemical, luminescence, ADME assay, primary screen | inhibition, % at 5 µM | 96,000 compounds, 20% hits | CYP2C9 Supersomes, luciferin-H conversion;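 active = blocking of liver enzyme CYP2C9 beyond about 50% at 5 µM, limit read from the data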
CYP2C19 inhib – blockers of cytochrome P450 2C19 activity – biochemical, luminescence, ADME assay, primary screen | P33261 | CYP2C19 Supersomes, luciferin-H EGE luminescence, 30 min | inhibition, % at 5 µM | 96,000 compounds, 21% hits | AID 778, 2007;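 active = CYP2C19 inhibition above a set limit at 5 µM in the primary screen, cut at about 50% in these data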;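 note: plate controls were negative control wells for no effect and 2.5 mM tranylcypromine positive control for full effect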
CYP2C19 act – human CYP2C19 activators, primary screen, biochemical, luminescence. Cytochrome P450 2C19 (Homo sapiens), P33261. recombinant CYP2C19, luciferin-H EGE luminescence; hits give high values; 0 = fully inhibited enzyme, 1 = untreated enzyme. activation factor at 5 µM. 96,000 tested, under 10 active;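 active = activation factor of at least 2 at 5 µM in the primary screen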;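 note: 0 = wells with 2.5 mM tranylcypromine and 1 = vehicle-only wells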
* marks the source's active call; other numbers are inactive results.

SMILES	PLAP activator	CYP2C9 act	CYP2C9 inhib	CYP2C19 inhib	CYP2C19 act
COc1ccccc1OCC(=O)Nc1ccc(S(=O)(=O)Nc2nc(C)cc(C)n2)cc1	1.3	0.3	70.1*	37.5	0.6
CC1=C(C#N)C(c2ccc3ncccc3c2)C(C#N)=C(C)N1	0.9	0.3	68.7*	83.2*	0.2
CCOC(=O)N1CCC(NC(=O)CSCc2nc(-c3cccc(OC)c3)oc2C)CC1	1.3	0.3	66.8*	56.8*	0.4
O=C(NCC1CCCO1)C1CCC(N2C(=O)c3ccccc3C2=O)CC1 (stereo not given)	1	0.3	72.2*	55.8*	0.4
O=C1CC(C(=O)N2CCOCC2)C2(CCCCC2)O1 (stereo not given)	1.1	1.2	-23.9	26.1	0.7
CCCCC(=O)N(c1ccc(OCC)cc1)C1C=CS(=O)(=O)C1 (stereo not given)	0.8	0.8	19.4	35.8	0.6
COC(=O)c1cc(Oc2ccc(C(=O)OC)cc2N)cc(C(=O)OC)c1	1.1	0.7	35.0	37.8	0.6
CC(C)(C)NC(=O)C(c1ccccc1F)N(Cc1ccco1)C(=O)c1csnn1 (stereo not given)	1	1	-4.4	16.2	0.8
O=C(CCSCc1ccccc1F)N1CCN(c2ccccn2)CC1	1.5	0.2	77.4*	50.3*	0.5
COC(=O)c1c(-c2cccnc2)csc1NC(=O)c1cc(C)on1	0.9	0.7	28.2	19.2	0.8
CCCCSC(=O)Nc1ccccc1	0.9	0.9	11.5	30.6	0.7
CCN(CC)S(=O)(=O)c1ccc(C(=O)OCCNC(=O)c2cccnc2)cc1	1	0.3	72.5*	2.6	1
Cn1c(Cn2nnc3ccccc32)nnc1SCC(=O)N1c2ccccc2Sc2ccccc21	1.7	0.5	51.5*	32.8	0.7
Cc1nnc(-n2cnc3ccccc32)c2ccccc12	0.9	1.1	-10.8	-3.9	1
Cc1nn2c(-c3ccc(Cl)cc3)nnc2s1	0.9	0.9	6.4	56.2*	0.4
Nc1nonc1-c1noc(CCCCCN2C(=O)c3ccccc3C2=O)n1	1.1	0.9	13.0	6.1	0.9
COc1cccc(/C=N/n2c(N)nc3ccccc32)c1OC	1.5	0.8	18.9	31.4	0.7
CCN(CCO)Cc1csc2ccc(Br)cc12	1.8	1.3	-28.2	37.6	0.6
CCOCCc1nnc(NC(=O)CSc2ccccc2)s1	0.9	0.9	14.7	18.6	0.8
Cc1cccc(OCCOc2ccc(/C=N/NC(=O)Cc3nnc(N)s3)cc2)c1	1	1	-0.4	-4.3	1
NC(=O)NC(Cc1ccccc1)C(=O)O (stereo not given)	0.9	1	-3.2	-7.1	1.1
CCn1cc(Br)c(C(=O)Nc2ccc(OC)cc2)n1	0.9	0.8	20.3	74.5*	0.3
Cc1cc(C(=O)CN(Cc2ccc(F)cc2)S(=O)(=O)c2ccc3c(c2)OCCO3)c(C)n1C	1.4	0.3	66.4*	60.0*	0.4
COc1ccc(C(=O)N2c3ccccc3C(=O)OC2c2ccc3c(c2)OCO3)cc1 (stereo not given)	1.5	0.2	80.9*	83.3*	0.2
COC(=O)c1ccc(NS(=O)(=O)c2cc(C)ccc2OC)cc1	0.9	0.4	55.4*	12.7	0.9
COC(=O)C1=C(C)NC(=O)NC1c1ccsc1 (stereo not given)	1.1	1	-1.4	-5.3	1.1
N#CCCNCC1(c2ccccc2)CCCC1	1.2	1	-0.4	15.8	0.8
COC(=O)c1cc(C#N)c(Oc2ccccc2OC)nc1C	1.3	0.5	51.8*	71.7*	0.3
COC(=O)c1cccnc1-n1c(=O)c2cccnc2n(Cc2ccc(Cl)cc2)c1=O	1.5	0.7	29.6	58.7*	0.4
COc1ccc(N2CC(O)=C(c3n(C)c4ccccc4[n+]3C)C2=N)cc1	0.9	1.1	-11.2	-13.0	1.1
